Pf Dd2 inh = Plasmodium falciparum Dd2 growth inhibition; P. falciparum Dd2 growth, SYBR Green, 72 h; Potency, µM (doses to about 28.9 µM), for inactives: top-dose activity, negative = inhibition, actives largely listed as inhibitors; 120,000 tested, 4.3% active; AID 1347417; active = well fitted inhibition curve with a large enough effect;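 note: plate controls were DMSO vehicle for no effect and reference drug for full effect; nearly all actives have a fitted effect of over 65% in size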
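Infected erythrocytes (Dd2, 0.3% parasitemia, 2.5% hematocrit final) are added to compound in RPMI-1640/Albumax II medium, grown 72 h at 37C in low oxygen, then lysed with saponin/Triton-X containing SYBR Green and read by fluorescence.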
The depositor's hits bear a star; [ ] = dose if it differs, or a comment. Many of the other results were omitted from the sample, so hits are more common in it than they were. Potency is the fitted concentration of half-maximal effect.

`Cc1c(C(=O)OCC2CCCCC2)[nH]c2c1C(=O)CC(c1ccc(F)cc1)C2` (stereo not given) gave Pf Dd2 inh -13%.
Screening O=C(c1ccno1)N1CCOC[C@H](Oc2ccc(C(F)(F)F)cn2)C1 returned Pf Dd2 inh -20%[44.1 µM].
`COc1ccc(C(=O)N2CCCCCCN(C)C(=O)[C@@H]3CCC[C@@H]32)cn1` gave Pf Dd2 inh 0%.
Screening O=C(Cn1cccc1-c1nc(-c2ccc(F)cc2)no1)Nc1ccc(F)c(F)c1 returned Pf Dd2 inh inactive.
Screening CCN(c1ccccc1)S(=O)(=O)c1cc(Br)cc2c1N(C(=O)C1CC1)CC2 returned Pf Dd2 inh 1.1µM*.
COc1cccc(OCCCCn2c(-c3ccc(Cl)cc3)nc3ccccc3c2=O)c1 was read as Pf Dd2 inh 10µM*.
Cc1ccc([S+](=O)([O-])N2CCn3c(nn(-c4ccc(C(F)(F)F)cc4)c3=O)C2)cc1 was read as Pf Dd2 inh -5%.
Screening Cc1ccc(C(=O)N2CCC(N3CC(OCC4CC4)C34CCCCC4)CC2)cn1 (stereo not given) returned Pf Dd2 inh -5%.
Screening COc1ccccc1N1CCN(C(=O)c2cnn(C(C)(C)C)c2C2CCN(C(=O)OC(C)(C)C)CC2)CC1 returned Pf Dd2 inh 6.3µM*.
For CN(C)C[C@@H]1CN(c2ncccn2)C[C@H]1NC(=O)c1ccccc1F the results were Pf Dd2 inh 20%.
Screening Cc1noc(C)c1C(=O)N1CCC2(CC1)NCCc1c2[nH]c2ccccc12 returned Pf Dd2 inh -24%.
Screening OCCc1ccc(Nc2cnc3ccc(-c4cccc(CO)c4)nn23)cc1 returned Pf Dd2 inh inactive.
CN1C(=O)C2(CCN(Cc3ccsc3)C2)c2ccccc21 (stereo not given) was read as Pf Dd2 inh 5.6µM*.
For O=[S+]([O-])(Nc1ccccc1)c1ccc2c(c1)OCCN(Cc1ccsc1)C2 the results were Pf Dd2 inh -4%[44.1 µM].
Screening O=C(c1cc(-c2ccc(Br)cc2)n[nH]1)N1CCN(S(=O)(=O)c2ccc(Br)cc2)CC1 returned Pf Dd2 inh 8.9µM*.
Screening CC(=O)c1ccc(N2CCN(S(=O)(=O)c3cc(-c4noc(C)n4)ccc3C)CC2)cc1 returned Pf Dd2 inh 13%.
For CCCC(=O)NC1CCN(c2ccccc2)C1=O (stereo not given) the results were Pf Dd2 inh 15%.
`CCc1noc(-c2cn(C3CCN(C(=O)c4ccc(Cl)s4)C3)nn2)n1` (stereo not given) gave Pf Dd2 inh 109%.
Screening Cc1nnsc1C(=O)N[C@H]1CCN(C(=O)COCC(=O)O)[C@H](C(=O)N[C@H](Cc2ccccc2)C(N)=O)C1 returned Pf Dd2 inh -4%.
COc1ccccc1-c1nc2nccc(-c3ccc4c(c3)OCCCO4)n2n1 was read as Pf Dd2 inh -17%.
For CC(C)N1C[C@H](O)C[C@H]1c1nnc2n1CCN(C(=O)CC1CCCC1)CC2 the results were Pf Dd2 inh -17%.
NCC(=O)N1CCC2(CC1)CN(C(=O)Cc1ccc(Cl)cc1)CCO2 was read as Pf Dd2 inh 7%.
For Cc1cc(C(=O)N2CCC3(CC2)NCCc2c3[nH]c3ccccc23)nn1C the results were Pf Dd2 inh -1%.
For CCc1ccc2nc(N3CCN(C(=O)C4CC4)CC3)sc2c1 the results were Pf Dd2 inh inactive.
CC(C(=O)NCC1CCCO1)N1C(=O)COc2ccc(C(=O)COc3ccc(F)cc3F)cc21 (stereo not given) was read as Pf Dd2 inh inactive.
Screening O=C(CCc1nc2cccnc2n1Cc1cccs1)Nc1cccc(Cl)c1 returned Pf Dd2 inh 11µM*.
For CN(Cc1cccnc1)c1nc2c(c(=O)[nH]1)CCN(Cc1ccccc1F)CC2 the results were Pf Dd2 inh 25%[5.79 µM].
`CCN(CC)CC[C@H]1CN(C(=O)NC2CCCCC2)CC[C@H]1CC(=O)O` gave Pf Dd2 inh 28%[44.1 µM].
COC[C@@H]1CN(C(=O)c2cc(C)cc(C)c2)C[C@H]1C(N)=O was read as Pf Dd2 inh 0%.
For O=C1NC(=NC2CCCC2)C2(CCN(Cc3ccncc3)C2)N1c1cccnc1 (stereo not given) the results were Pf Dd2 inh -22%.
For Cc1ccc(Cn2cc(-c3ccncc3)cc2C(=O)N(C)Cc2ccccc2)cc1 the results were Pf Dd2 inh -16%.
`CN(Cc1ncc[nH]1)c1ccc(-c2nc(CCCc3ccccc3)no2)cn1` gave Pf Dd2 inh 4.5µM*.
Screening COc1ccc(-c2cnc3n[nH]c(-c4ccc(OC)c(F)c4)c3n2)cn1 returned Pf Dd2 inh inactive.
Screening Cc1ccc(-c2nc(-c3nnn4c3COC(c3ccc(Cl)cc3)C4)no2)s1 (stereo not given) returned Pf Dd2 inh inactive.
`COc1cccc2c1OCC(CNC(=O)CCc1cn3ccccc3n1)C2` (stereo not given) gave Pf Dd2 inh 10%.
COC(=O)[C@@H]1Cc2c([nH]c3ccccc23)[C@H]2C[C@@H](NC[C@H]3CCCO3)C[C@@H](c3ccccc3F)N21 was read as Pf Dd2 inh -9%.
